Source: PubChem BioAssay
ELG1 repair inh: inhibitors of ELG1-dependent DNA repair in HEK293T cells; HEK293T ELG1-luciferase reporter, luminescence, 16 h; DNA damage induced by 5-fluorouridine; Potency, µM (highest dose often 46.1 µM), inactives show at the top dose activity change, negative = inhibition, hits mostly inhibitors; hit rate 2.3% among 330,000; also: % is scaled to controls: 0 for no effect and ±100 for the full control effect; nearly all actives have a fitted effect of over 55% in size
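5-Fluorouridine DNA damage + compound/DMSO, 2,000 cells/well, 16 h, 37 °C/5% CO2. ONE-Glo, 30 min RT, luminescence. Readout = decrease in reporter signal.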
Nrf2 activator: Nrf2 pathway activation. AREc32 ARE-luciferase reporter (MCF7-derived line), luminescence, 24 h. Potency, µM (top dose mostly 46.1 µM), for inactives: top-dose activation, usual class: activators. hit rate 0.31% among 410,000; also: % of control where 0% means no effect; nearly all actives have a fitted effect of over 65% in size
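AREc32_Fluc, 1000 cells/well, OPTI-MEM + 5% FBS, o/n 37 deg C 5% CO2; 23 nL cpd by pin tool, 24 hr; Steady-Glo 30 min RT, luminescence.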
A549 tox: counter-screen for Nrf2 inhibitors: cytotoxicity in A549 cells; A549 ARE-Fluc cells, CellTiter-Fluor viability, 18-24 h; Potency, µM (doses to about 46 µM), without a hit: top-dose activity change, negative = cytotoxicity, usual class: inhibitors; hit rate 0.16% among 390,000; AID 504648; also: % is scaled to controls: 0 for no effect and ±100 for the full control effect
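A549 ARE_Fluc cells in 5% FBS OPTI-MEM were exposed to compounds in concentration-response for 18-24 h at 37 deg C. Viability was read by CellTiter-Fluor fluorescence (Ex 405/Em 525) after 30 min, before the luciferase read.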
Nrf2 inh: Nrf2 pathway inhibition | A549 ARE-Fluc reporter, luciferase luminescence, 18-24 h | Potency, µM (highest dose often 46 µM), for the others: at the top dose activity change, negative = inhibition, hits mostly inhibitors | hit rate 2.1% among 360,000; also: % is scaled to controls: 0 for no effect and ±100 for the full control effect; nearly all actives have a fitted effect of over 60% in size
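Concentration-response testing used A549 ARE_Fluc cells at 5000 cells/well. Following an 18-24 h compound incubation, viability was read by fluorescence (Ex 405/Em 525) and luciferase output by luminescence.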
* marks the source's active call; other numbers are inactive results; ? = inconclusive; . = no result given; [ ] = another dose, or the depositor's remark. Compounds with a hit are over-represented: about 3.7% of the library has one in this group of screens. Calls follow the shape of the dose curve; as a rule, active = well fitted curve in the direction sought with a large enough effect; inconclusive = small, poorly fitted or top-dose-only effect, or another doubt; inactive = no such curve, though single readings can be large; an effect the other way counts as inactive or inconclusive. Potency is read from the fitted curve at half-maximal effect.

SMILES	ELG1 repair inh	Nrf2 activator	A549 tox	Nrf2 inh
COc1ccc(CN(CC2CCCO2)C(=O)CN2C(=O)COc3ccccc32)cc1OC (configuration not stated)	12µM*	0%	-2%	4%
O=C(CN1CCC(n2nnc3cc(F)ccc32)CC1)NC1CC1	0%	-1%	1%	-6%
COc1ccc(C2CC(c3cccs3)=NN2C(=O)CSC2=NCCS2)cc1 (configuration not stated)	1%	18%	-26%	18µM*
O=C(NCc1cccc(Cl)c1)c1ccc(CS(=O)Cc2ccc(Cl)cc2)o1 (configuration not stated)	13µM*	0%	1%	-9%
COc1ccccc1CNC(=O)c1sccc1-c1ccccc1	-8%	4%	1%	27%
COc1ccc(CNC(=O)COC(=O)c2ccccn2)cc1	5%	0%	3%	7%
Cc1oc(-c2ccc3c(c2)OCCO3)cc1C(=O)O	1.6µM*	-1%	-5%	9.2µM*
Cc1cccc(S(=O)(=O)NC2CCN(C#N)C2)c1 (configuration not stated)	.	.	-1%	-6%
Cc1ccc(NC(=S)N/N=C/c2ccc([N+](=O)[O-])s2)cc1	0%	-1%	23µM*	?
COc1cccc(OCC(=O)NN=C2c3ccccc3-c3ccccc32)c1	?	-1%	2%[1.84 µM]	18µM*
Cc1ccccc1-c1nc(C(=O)NCC2CCCO2)cc2c1[nH]c1ccccc12 (configuration not stated)	?	3%	-10%	23µM*
Cc1[nH]c2ccccc2c1C(=O)CN1CCN(c2ccc(Cl)cc2)CC1	-13%	-1%	0%	-6%
C=CCSC1=N/C(=C\C=C\c2ccco2)C(=O)S1	8%	13µM*	-19%	-2%
Cc1ccc2c(c1)CO[C@@]21O[C@H](CCO)C[C@H](O)[C@H]1O	.	-1%	.	.
COc1c(N2CCN(C(=S)NCc3ccccc3)C(C)C2)c(F)cc2c(=O)c(C(=O)O)cn(C3CC3)c12 (configuration not stated)	-24%	0%	?	23µM*
CC(=O)c1c(C)nn(CC(O)COc2ccc3c(c2)CCC3)c1C (configuration not stated)	?	0%	2%	9.2µM*
COCCCN1C(=O)c2oc3ccccc3c(=O)c2C12C(=O)N(C)c1ccccc12 (configuration not stated)	.	0%	-5%	-1%
COc1ccc(CN(C(=O)Nc2cccc(Cl)c2)c2ccccn2)cc1OC	.	7%	-14%	-5%
Cc1ccc(NC(=O)COCc2cc(-c3cccs3)on2)cc1Cl	.	7.1µM*	15%	?
Cc1cccc2sc(NC(=O)C3c4ccccc4Oc4ccccc43)nc12	?	0%	-11%	21µM*
Cc1cccc(C)c1N=C1C(=O)Nc2ccccc21	?	-1%	-17%	18µM*
CCc1cc2c(cc3c(=O)n(CC(=O)NCCc4ccccc4)ncn32)s1	.	1%	-11%	-21%
CCc1ccc(NC(=O)CCS(=O)(=O)c2ccc3c(c2)n(C)c(=O)c(=O)n3C)cc1	.	0%	-2%	7%
N#Cc1cc([N+](=O)[O-])ccc1NC(=O)COC(=O)C12CC3CC(CC(C3)C1)C2	10µM*	.	.	.
CCOc1cc(-c2nccc3cc(OC)c(OC)cc23)cc(OCC)c1OCC	15µM*	3%	-22%	?
SMILES	ELG1 repair inh	Nrf2 activator	A549 tox	Nrf2 inh
Cc1cccc(NC(=O)CSc2nc3sc(C)cc3c(=O)n2C)c1	.	6%	-9%	23µM*
Cn1c(=O)c2c(nc(N3CCN(c4ccccc4)CC3)n2CCCc2ccccc2)n(C)c1=O	?	0%	-16%	-6%
CCOC(=O)c1c(C)[nH]c(CCC(=O)NCc2ccc(CC)cc2)c1C	.	4%	-1%	.
Cc1cc(C)cc(NC(=O)NCc2noc3ccccc23)c1	.	0%	-1%	-11%
OC(c1ccccc1)c1ccncc1 (configuration not stated)	?	0%	-4%	4%
COc1ccc(N2CCN(C(=O)c3ccc(NS(=O)(=O)c4cccc(F)c4)cc3)CC2)cc1	-24%	1%	-5%	?
Cc1ccc(C2CN(CCC(N)=O)C(=O)CO2)cc1 (configuration not stated)	4%	0%	0%	14%
CCn1c(=O)c(CCC(=O)NCCN2CCOCC2)c(C)c2c(C)nn(-c3ccccc3)c21	-20%	0%	1%	-2%
O=S(=O)(c1cccc(-c2nnc(SCc3nc4ccccc4s3)o2)c1)N1CCOCC1	?	14µM*	7%	?
O=C(Nc1cnn(Cc2ccc(Cl)cc2Cl)c1)c1noc2c1CCc1ccccc1-2	.	-1%	0%	?
CC(=O)NCCCc1nc2ccccc2n1Cc1c(F)cccc1Cl	11%	0%	1%	-13%
Cc1c(C(=O)Nc2ccc(-c3nnc4n3CCCCC4)cc2)oc2c1ccc1ccccc12	16µM*	-3%	?	9.2µM*
C=CCN1C=C/C(=C\C=C(C#N)C#N)c2ccccc21	?	3%	18µM*	?
Cn1c(CSCc2ccc(F)cc2)nnc1SCC(=O)Nc1nccs1	16µM*	2%	?	18µM*
O=C1N[C@@H](Cc2ccccc2)COC(=O)[C@H](Cc2ccc(F)cc2)C/C=C\C[C@H]1CC(=O)N(CCO)Cc1ccccc1	?	1%	-25%	?
O=C1C(Cc2ccccc2)Nc2ncnc(N3CCc4ccccc4C3)c2N1Cc1ccc(Br)cc1 (configuration not stated)	-13%	.	.	.
CCc1nc(NC(C)C)c2oc3ccccc3c2n1	-3%	3%	-1%	-7%
CN1C(=O)/C(=C\c2ccco2)N=C1c1ccc(Cl)cc1Cl	4%	2%	5%	7%
O=[N+]([O-])c1cccc(-c2cc3cccc[n+]3cc2-c2cccc([N+](=O)[O-])c2)c1	-11%	-1%	-6%	19%
COc1ccc(Nc2nc(Nc3ccc(OC)cc3)nc(SC3=NCCS3)n2)cc1	18µM*	-1%	-28%	?
COc1cc(C(=O)c2cc3c(cc2C)OCO3)cc(OC)c1OC	.	0%	.	.
O=c1[nH]nc(SCCS(=O)(=O)c2ccc(F)cc2)n1-c1ccc2c(c1)OCCO2	20%	13µM*	-12%	14%
COc1cc2oc(=O)cc(-c3ccc(-c4ccc(O)cc4)cc3)c2c(OC)c1OC	?	1%	1%	-26%
COc1ccc(-n2nc(C(=O)NCC(=O)NCCCN3CC(C)CC(C)C3)c3ccccc3c2=O)cc1 (configuration not stated)	?	0%	-15%	-8%
CC(C)(CNC(=O)c1cc([N+](=O)[O-])ccc1N1CCC(Cc2ccccc2)CC1)N1CCOCC1	21µM*	1%	?	?
C/C(=N\Nc1cc(N2CCCCC2)nc(C)n1)c1ccc(Br)cc1	16µM*	15%	-22%	?
